For 37 molecules, viability and inhibition results are on record in PubChem BioAssay.

Results filed as inconclusive are left out. Calls of active or inactive are those of the source.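 How the source made its calls, unless noted: active means inhibition over a set limit, the all-compound mean plus 3 SD, in both replicate runs; inconclusive means over that limit in just one replicate run; inactive means at or under that limit in both runs.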

A short description of the first assay: viability of PTEN-null HCT116 cells – cell-based, HCT116 clonal line, CellTiter-Glo, pilot screen (AID 824;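 active means viability at or below 27.92% in each of two runs, the all-compound median minus 4 SD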;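 further: 0% = 20 µM Hyamine control and 100% = vehicle cell control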). The settings on record: HCT116 PTEN-deleted viability, 60 h, at 10 µM, hits give low values. In general terms: In ATP-based viability assays light output follows the ATP content of the culture.
Broadly, the viability is a read-out of living cells in per cent, often relative to untreated cells. For the molecule `O=C1CCCC2=C1C(c1cccnc1)Nc1ccccc1N2` (stereo not drawn), the viability is 99.2% (inactive).
On the same count and under the same terms, to `CCCOC(=O)COc1cc(C)cc2oc(=O)c3c(c12)CCC3` belongs 86.1% (inactive).
Still for that read-out and setting: to `COc1cccc(OCC(=O)N2CCN(C)CC2)c1` belongs 102% (inactive); to `CCc1sc(C(=O)N2CCC3(CC2)OCCO3)cc1Br`, 100% (inactive); to `COc1cc2c(cc1OC)-c1c(OC)c(OC)cc3c1C(C2)N(C)CC3` (stereo not drawn), 61.6% (inactive).
Same read-out and setting: with `CN1C(=O)C(Cc2cccs2)C(=O)N(C)C1=O` the figure was 98.9% (inactive).
On to `O/N=C/c1c[nH]c2ccccc12`, for which the viability was 94.4% (inactive).
As for `C=C(C)c1cccc(C(C)(C)NC(=O)NC2CN3CCC2CC3)c1` (stereo not drawn), the viability was 93.9% (inactive).
Still for that read-out and setting: with `Nc1ccc(S(=O)(=O)N2CC3CC(C2)c2cccc(=O)n2C3)cc1` (stereo not drawn) the figure was 100% (inactive).
On the same count and under the same terms, to `CCCCCP(=O)(O)c1ccccc1` belongs 103% (inactive).
The same measure, in the same setting: with `CC(C)CC1C(C#N)=C(N)Oc2c1c(=O)oc1ccccc21` (stereo not drawn) the figure was 99.8% (inactive); with `CC12CN3CC(C)(CN(C1)C3c1cccnc1)C2=O` (stereo not drawn), 100% (inactive).
As for `CCOC(=O)c1c(C)c(P(=S)(N2CCOCC2)N2CCOCC2)n(C)c1C`, the viability is 87.1% (inactive).
`O=C(Cc1ccc(Br)cc1)N1CCN(Cc2ccccc2)CC1`: the viability is 72.7% (inactive).
The same measure, in the same setting: to `Cc1ccc2c(c1)C1CN(C)CCC1N2C(=O)Cn1nnc(-c2ccccc2F)n1` (stereo not drawn) belongs 83.8% (inactive); to `COc1ccc(C2C(C(=O)N3CCC4(CC3)OCCO4)CC(=O)N2c2ccc(OC)cc2)cc1` (stereo not drawn), 103% (inactive).
The same measure, in the same setting: to `Clc1cccc(CN2CCCCC2c2cccnc2)c1` (stereo not drawn) belongs 85.3% (inactive); to `C=Cn1ccnc1P(=S)(c1ccn(C)c1)c1nccn1C=C`, 99.2% (inactive).
On to `COCCOC(=O)C1=C(N)OC(C)=C(C(=O)OC)C12C(=O)Nc1ccccc12` (stereo not drawn), for which the viability was 93% (inactive).
Still for that read-out and setting: with `O=C(CN1CC(c2ccccc2)CC1=O)NCc1ccc(F)cc1` (stereo not drawn) the figure was 103% (inactive).
Turning to `O=c1c2ccccc2nc(-c2cccs2)n1-c1cnccn1`, the viability was 96.3% (inactive).
The same measure, in the same setting: to `COc1ccc(CC2C(=O)NC(=O)N(c3ccccc3)C2=O)c(OC)c1` (stereo not drawn) belongs 96.9% (inactive).
Still for that read-out and setting: to `Cc1c(C(=O)N2CCC3(CC2)OCCO3)oc2ccc(S(=O)(=O)N3CCOCC3)cc12` belongs 98.4% (inactive); to `O=C(CN1CCOCC1)c1ccc2cc[nH]c2c1`, 108% (inactive); to `COc1cccc(N2C(=O)CC(=O)NC2=O)c1`, 108% (inactive).
Consider `COc1cc2c(cc1OC)C(C(=O)N1CCC3(CC1)OCCO3)C(c1ccccc1F)N(C)C2=O` (stereo not drawn), for which the viability was 84.3% (inactive).

A short description of another assay: RAM pathway blockade in budding yeast – dse1pr::URA3 reporter, 5-FOA selection, pilot screen (AID 869).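 Further: 0% = DMSO wells with no growth and 100% = 10 µM 1-NA-PP1 with full growth; RAM network block rescues cells from 5-FOA so hits raise OD615 growth.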 The settings on record: S. cerevisiae dse1pr::URA3 5-FOA growth, OD615, 2 d, at 10 µM, hits give high values.
By inhibition is commonly meant the drop in the measured response relative to a control, in per cent. Take `O=C1CCCC2=C1C(c1cccnc1)Nc1ccccc1N2` (stereo not drawn): the inhibition was 1.61% (inactive).
For the molecule `CCCOC(=O)COc1cc(C)cc2oc(=O)c3c(c12)CCC3`, the inhibition was 1.03% (inactive).
The same measure, in the same setting: to `COc1cccc(OCC(=O)N2CCN(C)CC2)c1` belongs 0.505% (inactive); to `CCc1sc(C(=O)N2CCC3(CC2)OCCO3)cc1Br`, 0.935% (inactive).
Still for that read-out and setting: to `COc1cc2c(cc1OC)-c1c(OC)c(OC)cc3c1C(C2)N(C)CC3` (stereo not drawn) belongs -0.365% (inactive); to `CCOC(=O)c1cncn1C(C)c1ccccc1` (stereo not drawn), 0.145% (inactive); to `CN1C(=O)C(Cc2cccs2)C(=O)N(C)C1=O`, 0.795% (inactive).
For the molecule `O/N=C/c1c[nH]c2ccccc12`, the inhibition was 2.54% (inactive).
Same read-out and setting: to `C=C(C)c1cccc(C(C)(C)NC(=O)NC2CN3CCC2CC3)c1` (stereo not drawn) belongs -0.575% (inactive); to `Nc1ccc(S(=O)(=O)N2CC3CC(C2)c2cccc(=O)n2C3)cc1` (stereo not drawn), 0.13% (inactive); to `CCCCCCn1c(=O)c(C(=O)Nc2ccncc2)c(O)c2ccccc21`, -0.885% [strain carries analog-sensitive mutant Cbk1 kinase] (inactive).
As to `CCCCCP(=O)(O)c1ccccc1`, the inhibition is 0.735% (inactive).
Still for that read-out and setting: with `CN1CCN(c2ccc(NC(=O)C(C)(C)C)cc2)CC1` the figure was 1.54% (inactive); with `CCCOc1ccccc1C1SCC(=O)Nc2c1c(=O)[nH]n2C(C)CCC` (stereo not drawn), 1.6% (inactive); with `CC(C)CC1C(C#N)=C(N)Oc2c1c(=O)oc1ccccc21` (stereo not drawn), 1.71% (inactive).
Take `CC12CN3CC(C)(CN(C1)C3c1cccnc1)C2=O` (stereo not drawn): the inhibition is 1.14% (inactive).
Still for that read-out and setting: with `CN1CCN(CCC(C#N)(c2ccccc2)c2ccccc2)CC1` the figure was 1.81% (inactive); with `CCOC(=O)c1c(C)c(P(=S)(N2CCOCC2)N2CCOCC2)n(C)c1C`, 2.06% (inactive).
Same read-out and setting: with `O=C(Cc1ccc(Br)cc1)N1CCN(Cc2ccccc2)CC1` the figure was 1.23% (inactive).
Turning to `Cc1ccc2c(c1)C1CN(C)CCC1N2C(=O)Cn1nnc(-c2ccccc2F)n1` (stereo not drawn), the inhibition was 0.18% (inactive).
With `COc1ccc(C2C(C(=O)N3CCC4(CC3)OCCO4)CC(=O)N2c2ccc(OC)cc2)cc1` (stereo not drawn), the inhibition was 1% (inactive).
The same measure, in the same setting: to `Clc1cccc(CN2CCCCC2c2cccnc2)c1` (stereo not drawn) belongs 1.16% (inactive).
The same measure, in the same setting: to `C=Cn1ccnc1P(=S)(c1ccn(C)c1)c1nccn1C=C` belongs 0.94% (inactive).
Turning to `Cc1nn(C2CCOC(C)(C)C2)c2c1C(c1ccc3c(c1)OCO3)SCC(=O)N2` (stereo not drawn), the inhibition was 0.985% (inactive).
Same read-out and setting: to `COCCOC(=O)C1=C(N)OC(C)=C(C(=O)OC)C12C(=O)Nc1ccccc12` (stereo not drawn) belongs 2.54% (inactive); to `O=C(CN1CC(c2ccccc2)CC1=O)NCc1ccc(F)cc1` (stereo not drawn), 2.63% (inactive).
The same measure, in the same setting: with `O=c1c2ccccc2nc(-c2cccs2)n1-c1cnccn1` the figure was 2.33% (inactive); with `COc1ccc(CC2C(=O)NC(=O)N(c3ccccc3)C2=O)c(OC)c1` (stereo not drawn), -0.495% (inactive); with `CC1(C)CC(n2[nH]c(=O)c3c2NC(=O)CSC3c2ccc(F)cc2)CCO1` (stereo not drawn), -0.28% (inactive).
Still for that read-out and setting: with `Cc1cc(OCC(=O)NC2CCS(=O)(=O)C2)c2c3c(c(=O)oc2c1)CCC3` (stereo not drawn) the figure was 1.55% (inactive).
In the case of `COc1cc(C2SCC(=O)Nc3c2c(=O)[nH]n3C2CCCCCC2)cc(OC)c1OC` (stereo not drawn), the inhibition is 2.39% (inactive).
On the same count and under the same terms, to `Cc1c(C(=O)N2CCC3(CC2)OCCO3)oc2ccc(S(=O)(=O)N3CCOCC3)cc12` belongs 1.09% (inactive); to `FC(F)(F)/C(=N\P(=S)(N1CCOCC1)N1CCOCC1)N1CCOCC1`, 1.79% (inactive).
For `O=C(CN1CCOCC1)c1ccc2cc[nH]c2c1`, the inhibition was 0.035% (inactive).
Same read-out and setting: to `Cc1nc2ccc(Cl)cn2c1P(=S)(N1CCOCC1)N1CCOCC1` belongs 0.175% (inactive).
Consider `COc1cccc(N2C(=O)CC(=O)NC2=O)c1`, for which the inhibition was 1.5% (inactive).
On to `COc1cc2c(cc1OC)C(C(=O)N1CCC3(CC1)OCCO3)C(c1ccccc1F)N(C)C2=O` (stereo not drawn), for which the inhibition was 1.23% (inactive).
